What was measured:
Assay in all cases: PBM binding z-score (relative to random genomic background probes); higher = stronger binding; sequences stand for … in GC…GCGATTGACAGCGTAGAATGAAGG
[1] = test system: RARb homodimer (NR concentration 270 nM)
How it was run: (§1)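 For binding z-scores, the reference was random background probes on custom Agilent 4×180K protein-binding microarrays. These arrays were incubated 1 h with ligand-free nuclear receptor dimers in PBS pH 7.4, 2% milk, 0.02% Triton X-100, 1 mM DTT, 0.2 mg/mL BSA and 0.4 mg/ml salmon testes DNA. Fluorescence was scanned after antibody detection of each partner (one per run) and regression-normalized.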

[2] = test system: RARg:RXRa (NR concentration 270 nM, RXRa partner concentration 90 nM)
How it was run: as §1

[3] = test system: RARg homodimer (NR concentration 270 nM)
How it was run: as §1

[4] = test system: RXRa DBDmut IVT, anti-RXR (DBD mutation: RXRa K156A/R161A, NR concentration 90 nM)
How it was run: as §1

[5] = test system: RXRa homodimer (NR concentration 180 nM)
How it was run: as §1

[6] = test system: THRa:RXRa (NR concentration 90 nM, RXRa partner concentration 90 nM)
How it was run: as §1

[7] = test system: THRa homodimer (NR concentration 90 nM)
How it was run: as §1

[8] = test system: VDR homodimer (NR concentration 270 nM)
How it was run: as §1

Sequence | PBM binding z-score [1] | PBM binding z-score [2] | PBM binding z-score [3] | PBM binding z-score [4] | PBM binding z-score [5] | PBM binding z-score [6] | PBM binding z-score [7] | PBM binding z-score [8]
TCAAGTAGGTTAGTCGGGGCATTCAGCCAACATA | 0.846 | 0.431 | 0.362 | 1.46 | 0.586 | 1.26 | 0.656 | 0.907
GATACAGGGTCAAGGCCAGTGTACGCGTATTGAT | 3.55 | 5.61 | 5.38 | 2.22 | 6.4 | 3.55 | 1.08 | 2.13
AGTCAAAGTTCACTAGGTAACGTAGGATTCAGCT | 3.85 | 4.87 | 5.63 | 4.05 | 3.74 | 1.98 | 0.256 | 3.59
CAAACTAGGTCACAGAGGTCAAAGTCCGTGCGTA | 5.8 | 7.58 | 7.69 | 3.5 | 8.16 | 4.79 | 3.15 | 7.24
TCTTGTAGATCAATAGAGGTGAAGAAAGTGCGCT | 0.962 | 0.365 | 0.434 | 0.561 | 0.577 | 2.59 | -0.132 | -0.534
TCATATAGGTAAATGCTAGGTCAAAGTCCGATCT | 2.75 | 2.52 | 1.58 | 1.72 | 2 | 2.96 | 1.76 | 1.35
CGTCCAAGGTCAAGGTCAGTGTAAGAGACTCGAA | 4.82 | 6.56 | 7.36 | 3.69 | 6.28 | 4.39 | 3.57 | 3.32
ACGAGTTGGTCAGCTGAGGTCACACACAATTCGG | 4.17 | 4.17 | 4.27 | 1.82 | 4 | 4.77 | 4.97 | 4.4
CGAACTAGGTCATCCAGGACAGTGGATACATTGA | 3.05 | 4.08 | 4.8 | 2.01 | 2.9 | 3.74 | 1.96 | 2.06
TCATATAGGTAAAGGTGGAAGTCGAACGATATGA | 0.0636 | 0.544 | 0.404 | 1.02 | 0.958 | -0.14 | -0.387 | 0.109
TAGCCTAGTTCATTGGGCCAGTATAGTACGCATC | 0.671 | 0.573 | 1.01 | 2.8 | 0.243 | 0.192 | -0.374 | 2.72
GCACGGAGGACAAGGTCAGAGCTTTGTCCGTAGA | 3.22 | 3.17 | 3.57 | 1.01 | 2.56 | 2.89 | 1.58 | 0.622
TTACCAAGGTGAGCTGATGTCGTTGATCCAACTC | 0.273 | 0.225 | 0.147 | -0.369 | 0.239 | 1.48 | 0.0669 | -0.492
TCGGACAGGTGAAGGTAACTCAGGTACGCAGTCG | 1.08 | 0.664 | 1.17 | 0.768 | 0.653 | 1.33 | 0.486 | 0.395
TCATATAGGTAAATGCTAGGTGAACGTCCGATCT | 0.575 | 0.645 | 0.417 | 1.4 | 0.952 | 1.56 | 0.84 | 0.0802
CAAACTAGGTCACGAAAGGTCAAAGTCGAATGAC | 5.65 | 7.91 | 8.57 | 2.39 | 7.98 | 5.23 | 2.6 | 3.77
CCTATCAGGCCAATCTGGGTCACTCAAGGCTTGA | 2.48 | 1.44 | 1.71 | 0.421 | 1.14 | 4.02 | 1.16 | -0.0119
TTACCAAGGTGAATGGTCGTTGATGCACGCCTTG | 0.707 | 0.538 | 0.576 | -0.0991 | 0.73 | 1.47 | 0.775 | 0.132
CGTACTGGGCCAAAAAGGTCATTGATGCCGATAA | 4.63 | 4.76 | 4.11 | 1.07 | 4.86 | 3.15 | 0.617 | 2.61

Sequence | PBM binding z-score [1] | PBM binding z-score [2] | PBM binding z-score [3] | PBM binding z-score [4] | PBM binding z-score [5] | PBM binding z-score [6] | PBM binding z-score [7] | PBM binding z-score [8]
CGAACTAGGTGAAGGACAGTGAATCTCCGCACGC | 0.454 | 0.04 | 0.23 | -0.281 | 0.265 | 0.232 | -0.201 | -0.373
ATATGTAGGTTAGCTTGGGTCATTCAGACTAGGC | 2.7 | 2.07 | 1.67 | 0.678 | 1.89 | 4.29 | 1.36 | 1.36
GTAGCAAGGTGAATAGGTCGTTGATGAGTAGGCG | 1.48 | 2.35 | 1.1 | -0.689 | 1.56 | 1.36 | -0.149 | -0.287
ATACCAGGGTGATCGTGAGGTCGTTGATACTAAC | 1.83 | 2.26 | 0.727 | 0.415 | 1.78 | 3.38 | 2.62 | 2.64
TTACCAAGGTGAAAGGTCGTTGACGCACGCCTTG | 2.87 | 4.52 | 2.25 | 0.212 | 6.19 | 3.34 | 0.822 | 1.41
CGTCCAAGGTCAAGTTCAGTGAAAGAGACTCGAA | 4.68 | 6.6 | 7.17 | 4.31 | 6.26 | 3.99 | 2.87 | 4.75
ACTTACGGGTCAACCAGGTTATAGCACGCGTATA | 3.43 | 5.74 | 5.08 | 2.31 | 6.13 | 3.79 | 0.987 | 2.74
TCTAGTTGGTCAGGGAGGTCACACACGACGGGTA | 4.42 | 4.31 | 3.88 | 1.08 | 4.14 | 3.63 | 2.88 | 3.18
CCGACTGGGGCAAGGTTACCAAAACGCACAGCCA | 1.38 | 1.04 | 1.18 | -0.429 | 1.23 | 1.29 | 0.178 | -0.217
TCGAGTAGGTTACCAATTGGGCATTCAGCTTTCT | -0.00589 | 0.186 | -0.124 | 0.484 | 0.205 | -0.0916 | -0.446 | -0.653
CGAATTAGGTCATTGACAGGACAGTGAATAGTAA | 2.68 | 4.6 | 4.22 | 2.69 | 2.53 | 3.33 | 1.54 | 1.22
TCGAGTAGGTTACCAATGGGGCATGCAGCTTTCT | 0.595 | 1.02 | 0.374 | 0.239 | 0.609 | 0.0319 | -0.807 | -0.473
CCGACTGGGGCAAGGGTACCATAACGCACAGCCA | 0.569 | 0.349 | 0.692 | -1.52 | 0.269 | -0.0335 | -0.368 | -0.448
TCTTGTAGATCAGCAGGTTAGGAAAGCTGGCCAA | 0.063 | -0.177 | -0.406 | 0.591 | 0.165 | 0.0538 | -0.496 | -0.206
ATATGTAAGTTATCGGGTCATTCAGTTTGCGCAT | 2.48 | 2.12 | 1.48 | 1.61 | 2.59 | 3.24 | 2.84 | 3.74
TCTATTATTTGATTAGGGCAACCGAAACAGCGGA | 0.742 | 0.671 | 0.596 | 1.27 | 0.751 | 0.898 | 1.07 | 1.47
AGAATGTGGTTAAGATCAGGGAAACAGAATACAT | 0.296 | 0.287 | 0.502 | -0.315 | -0.0174 | 0.458 | -0.00414 | 0.151
CAAACTAGGTCAAGGGTCAAAGTCGAGCCAACCA | 4.7 | 7.41 | 6.13 | 2.47 | 8.6 | 4.36 | 1.45 | 3.15
CAAACTAGGTCACGAAAGGTCGAAGTCGAATGAC | 5 | 6.14 | 6.69 | 2.17 | 5.66 | 4.65 | 1.9 | 2.3

Sequence | PBM binding z-score [1] | PBM binding z-score [2] | PBM binding z-score [3] | PBM binding z-score [4] | PBM binding z-score [5] | PBM binding z-score [6] | PBM binding z-score [7] | PBM binding z-score [8]
ATCGAAAGGCCGAGGTGAGTATAGAGAAAGGGAA | 0.669 | 0.835 | 1.25 | -0.863 | 0.294 | 0.936 | 0.0762 | -0.433
AGAACGAGGGCAATGAGTTGATAGCCCGGGTGGC | 0.793 | 0.874 | 1.57 | 1.84 | 0.855 | 0.913 | -0.362 | 2.96
ACTCGGAGGACAAAGGTCAGAGCCACGCCAGTGA | 4.56 | 6.18 | 5.6 | 1.27 | 6.11 | 3.55 | 0.686 | 1.13
CGTCCAAGGTCAGAAAGGTCAGTGAATGCCGAGT | 5.58 | 6.18 | 6.89 | 3 | 5.59 | 4.14 | 2.3 | 4.66
GTACCAAGGTGGATAGGTCGTTGATGAGTAGGCG | 0.625 | 0.328 | 0.275 | -0.726 | 0.461 | -0.0275 | -0.612 | -0.371
CATACAGTGTCAGCTAGGCCAGAGTAGGGACGGC | 0.245 | 0.397 | 0.832 | -0.017 | 0.0865 | 0.027 | 0.00703 | -0.455
CGTCCAAGGTCAGAGGAGGTCAGTGAAGACAGAT | 5.15 | 6.03 | 6.88 | 2.36 | 5.13 | 5.09 | 2.8 | 3.43
CCTTACGGGTCACTGACAGGTTATACCATTTGGA | 3.56 | 5.73 | 4.84 | 1.64 | 5.54 | 2.85 | 0.447 | 1.41
TAGTCTAGGTCATTCAGGGGCCAGTATAGAAAGC | 3.57 | 5.83 | 4.7 | 2.05 | 2.96 | 3.63 | 1.42 | 1.88
AGTCAAAGTTCACTATGTAACGTAAGATTCAGCT | 3.66 | 4.55 | 5.44 | 4.2 | 3.68 | 1.36 | -0.244 | 3.86
TCTGGCAGGCCAGAGGGTCACTCAAGAGGTACGG | 2.63 | 2.81 | 1.94 | -0.443 | 2.6 | 1.62 | -0.676 | 0.353
TAGCCTAGGTCATTGGGCCAGTCTAGTACGCATC | 2.48 | 3.76 | 3.79 | 1.52 | 2.52 | 2.67 | 0.501 | 0.896
GCTAGTTGCTCAGTAAAAGGTCACACACCGGTCG | 5.11 | 4.7 | 4.02 | 0.441 | 5.17 | 3.61 | 1.73 | 1.14
CTACCTAGGTGAACAAGGTCGTTGATTACTATTC | 1.73 | 1.31 | 0.8 | 1.27 | 1.34 | 2.67 | 1.54 | 2.12
GCTTGAAGATCAAGGTTAAGAAAGACTAAGCTAA | 0.0789 | 0.319 | 0.181 | -0.437 | 0.877 | 1.02 | -0.36 | -0.116
CCTTACGGGTCACTCCACGTTATAGCATCGGAGT | 2.58 | 4.04 | 4.01 | 1.41 | 4.01 | 1.88 | 0.13 | 1.23
CCAGACAGGTGAGACGGTAACTCAGCCTCGATTA | 0.4 | -0.0368 | 0.0246 | 0.0275 | -0.179 | -0.0755 | 0.114 | 0.029
AGCACGAGGGCACGCTGAGTTGATAGCAGAGTAG | 1.33 | 1.97 | 2.42 | 1.87 | 1.52 | 2.05 | 0.103 | 0.992
TCTGCTCGGTCAGTTGGTCAGCTAACGAGCTGCC | 1.35 | 0.987 | 1.71 | -0.175 | -0.299 | -0.381 | -0.999 | -0.918
